HPGD inh: blocks human HPGD enzyme activity | P15428 | purified HPGD, NADH fluorescence kinetic, PGE2 substrate | Potency, µM, actives largely listed as inhibitors | 150,000 tested, 4.3% active; active = well fitted inhibition curve with a large enough effect, not every such curve was filed as active; inconclusive = small, poorly fitted or top-dose-only effect, or another doubt; inactive = no such curve, though single readings can be large or run the other way
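20 nM HPGD preincubated 15 min at room temperature with compound in 50 mM Tris-HCl pH 8, 0.01% Tween 20. Started with 1 mM NAD+ and 30 uM prostaglandin E2; NADH fluorescence (360/450 nm) read 5 times over 30-s intervals, last minus first.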
IMPase Li inh: IMPase inhibition in cells with lithium potentiation; CHO-M1 cells, IP1 TR-FRET (IP-One), carbachol + lithium; Potency, µM (highest dose often 59.4 µM), hits mostly inhibitors; 210,000 tested, 0.35% active;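 also: IP1 builds up when IMPase is blocked and the TR-FRET signal falls; nearly all actives have a fitted effect of over 50% in size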
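Lithium-sensitised IP1 accumulation assay; M1-expressing CHO cells treated 30 min at 37C with compound. Competitive antibody detection by time-resolved FRET followed a 10 min room-temperature lysis step.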
PNC inhibitor: perinucleolar compartment assembly inhibition; PC3M PTB-GFP, PNC prevalence imaging, 16 h; stronger effect = lower value; activity change (PNC), negative = inhibition, % at 10 µM; 140,000 tested, 3.1% active;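 active = readout at or below -70, meaning at least 70% loss of cells showing the perinucleolar compartment, a nuclear body marking cancer cells; inconclusive = readout between -30 and a set limit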
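PC3M cells stably expressing PTB-GFP, 750–1000 cells/well, treated 16 h at 37 °C with compound (23 nl of library stock), in duplicate. After paraformaldehyde fixation and Hoechst stain, imaged at 20x; PNC prevalence scored by image analysis.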
12-hLO inh: blocks human 12-lipoxygenase activity | AID 1452 | Potency, µM (doses to about 57.1 µM), most hits filed as inhibitors | purified 12-hLO, xylenol orange hydroperoxide absorbance | 150,000 tested, 0.12% active; also: nearly all actives have a fitted effect of over 55% in size
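Xylenol orange chromogenic assay: hydroperoxide from 12hLO oxidises Fe(II), giving red-shifted Fe(III)-XO absorbance. Conditions: 150 nM enzyme, 40 uM arachidonic acid, 25 mM Hepes pH 7.0, 0.01% Triton X-100, 30 min, room temperature.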
IMPase inh: IMPase inhibition in cells; P97697; 120,000 tested, under 10 active; AID 901; inhibition (IP1 accumulation), % at 46.1 µM; CHO-M1 cells, IP1 accumulation, HTRF TR-FRET ratio; active = well fitted curve in the direction sought with a large enough effect in the signal ratio, not every such curve was filed as active; inconclusive = small, poorly fitted or top-dose-only effect, or a change in a side signal; inactive = no such curve, though single readings can be large or run the other way; the % refers to the signal ratio;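 also: cells stimulated with carbachol in lithium chloride buffer; higher means more IMPase inhibition seen as more IP1 and lower FRET ratio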
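CHO-M1 cells (CHO stably expressing M1 receptor), compound up to 46 uM final, stimulated with carbachol (50 uM as added) in buffer with 50mM LiCl, pH 7.4, 30 min at 37C. Cytosolic IP1 read by TR-FRET; AC50 from Hill fits.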
15-hLO-2 inh: blocks human 15-lipoxygenase 2 activity. O15296. purified 15hLO-2, xylenol orange hydroperoxide absorbance. Potency, µM (titrated, usually from 57.1 µM), most hits filed as inhibitors. 110,000 tested, 0.56% active; also: nearly all actives have a fitted effect of over 60% in size
Target sequence (O15296 whole entry, looked up): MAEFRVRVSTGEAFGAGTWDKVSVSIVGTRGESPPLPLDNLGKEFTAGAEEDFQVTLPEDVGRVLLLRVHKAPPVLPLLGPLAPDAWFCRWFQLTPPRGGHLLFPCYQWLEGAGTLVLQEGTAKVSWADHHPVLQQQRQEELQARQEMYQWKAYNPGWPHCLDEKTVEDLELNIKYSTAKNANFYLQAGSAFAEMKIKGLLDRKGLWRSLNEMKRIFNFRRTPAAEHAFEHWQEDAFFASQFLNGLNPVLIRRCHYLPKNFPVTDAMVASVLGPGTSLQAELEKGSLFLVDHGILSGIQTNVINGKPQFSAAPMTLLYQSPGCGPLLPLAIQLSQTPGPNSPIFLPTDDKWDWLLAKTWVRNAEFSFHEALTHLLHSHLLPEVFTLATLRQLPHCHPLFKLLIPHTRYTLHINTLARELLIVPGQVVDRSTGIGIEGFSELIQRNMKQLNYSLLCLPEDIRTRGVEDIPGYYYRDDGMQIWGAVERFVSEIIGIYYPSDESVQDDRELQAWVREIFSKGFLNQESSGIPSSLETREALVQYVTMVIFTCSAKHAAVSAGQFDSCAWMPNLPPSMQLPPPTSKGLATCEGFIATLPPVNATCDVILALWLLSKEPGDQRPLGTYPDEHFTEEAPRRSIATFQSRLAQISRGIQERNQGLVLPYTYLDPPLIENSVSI
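Read-out: hydroperoxide product oxidises ferrous iron, measured as xylenol orange complex via the 573-to-405 nm absorbance ratio after 30 min. Reaction: 50 nM enzyme, 15 min compound preincubation, 45 uM arachidonic acid, 90 min RT, Hepes pH 7.5 with Triton X-100.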
Numbers stand for hits; - = inactive; ? = inconclusive; . = not tested or not shown; [ ] = dose if it differs, or a comment. Only some compounds are listed: those with a hit (about 5.4% of all), similar ones and a draw of the others. Unless noted, calls follow the shape of the dose curve; as a rule, active = well fitted curve in the direction sought with a large enough effect; inconclusive = small, poorly fitted or top-dose-only effect, or another doubt; inactive = no such curve, though single readings can be large; an effect the other way counts as inactive or inconclusive.

SMILES	HPGD inh	IMPase Li inh	PNC inhibitor	12-hLO inh	IMPase inh	15-hLO-2 inh
CC1CCCN(Cc2c(O)ccc3c(=O)c(-c4ccccc4Cl)c(C(F)(F)F)oc23)C1 (centres undefined)	.	.	.	.	-	.
Clc1nc2ccccc2nc1Cl	-	-	.	-	.	-
CC1(NC(=O)COc2ccccc2-c2ccccc2)CCS(=O)(=O)C1 (centres undefined)	-	-	-96	-	-	-
O=C(Cn1nc(-c2ccc(F)cc2)ccc1=O)Nc1ccc(C(=O)NC2CC2)cc1	28µM	-	-	-	-	-
N/N=C1/c2ccccc2N[C@H]1OC(=O)Nc1ccccc1	-	-	.	-[11.4 µM]	.	-[11.4 µM]
COc1cccc(C=Nc2ccccc2C(=O)Nc2ccccc2)c1O	?	-	-110.0	-	.	.
CCCCCCn1c(CN2CCN(C)CC2)nc2c1c(=O)n(C)c(=O)n2C	-	-	-122	-	-	.
CCOCC(=O)Nc1ccc(F)c(F)c1	28.2µM	-	-	-	-	-
COC(=O)c1ccc(N2C(=O)CC(N(C)CCc3ccc(OC)c(OC)c3)C2=O)cc1 (centres undefined)	-	-	-119	-	-	-
O=C(Nc1cc(C(=O)N2CCCC2)ccc1N1CCCC1)c1ccccc1	25.1µM	-	-111.0	-	-	-
Cc1ccc(O)c(C(CC(=O)NCC2(c3ccccc3)CCCC2)c2ccccc2)c1 (centres undefined)	.	.	.	.	-	.
COc1ccccc1OCCCOc1c(Cl)cc(C)cc1Cl	14µM	-	-	-	.	.
O=c1ncccn1[C@@H]1O[C@H](CO)C(O)[C@@H]1O (some centres undefined)	-	-	.	-[0.00818 µM]	.	-[0.0915 µM]
Cc1ccc(-c2nnc(Nc3ccc(C(=O)N(C)C)cc3)c3ccccc23)cc1S(=O)(=O)N(C)C	.	.	.	.	-	.
c1cncc(N=c2scc(-c3cccc4ccccc34)n2CCCn2ccnc2)c1	-	-	-92.5	-	.	.
CCOC(=O)c1c(NC(=O)CSc2nnc(Cc3ccccc3)o2)sc(C(C)=O)c1C	-	-	-	-	-	-
C=CCNC(=O)c1sc(=S)n(-c2ccc(C(=O)OCC)cc2)c1N	15.8µM	-	-	-	-	-
S=C(NCc1cccs1)Nc1ccccc1	13µM	-	-	-	.	.
C1=Nc2c(NCc3ccccc3)ncnc2Oc2ccccc21	25µM	-	-	-	-	-
CCCCN=Cc1c(C)[nH]n(-c2ccccc2)c1=S	.	-	.	.	.	.
COc1ccc(NC(=O)NC(C)(C(F)(F)F)C(F)(F)F)cc1	-	-	-	-	-	-
COCCCNC(=O)C1CCN(S(=O)(=O)c2c(C)noc2/C=C\c2ccc(OC)cc2)CC1	-	-	-109.2	-	-	-
CCOc1ccc(-n2cnnn2)cc1S(=O)(=O)NC1CC1	-	-	-	-	-	-
CCOC(=O)C1CCCN(C(=O)c2ccc(OC)c([N+](=O)[O-])c2)C1 (centres undefined)	-	-	-95	-	.	.
COc1cccc(/C=C2\SC(=O)N(CCC(=O)NNC(=O)c3cccc(Cl)c3)C2=O)c1	-	-	-86	-	-	.
SMILES	HPGD inh	IMPase Li inh	PNC inhibitor	12-hLO inh	IMPase inh	15-hLO-2 inh
c1ccc(-c2nnc(CSc3nnc(-c4cccs4)o3)o2)cc1	16µM	-	-	-	-	-
Oc1ccc2c(c1)OCC1(O)Cc3cc(O)c(O)cc3C21 (centres undefined)	?	-	.	-	.	?
O=C(Nc1ccccc1)c1ccc2nc(-c3ccco3)c(-c3ccco3)nc2c1	5µM	-	-	-	-	?
c1ccc2c(c1)OC(CCCN1CCCCC1)c1ccccc1S2 (centres undefined)	-	-	-100	-	-	.
C[C@@H]1C=C[C@](Cc2ccccc2)(C(=O)NCCCNc2ncc(C(F)(F)F)cc2Cl)N1C(=O)c1ccccc1	-	-	.	-	.	-
CSc1ccccc1NC(=O)CSCc1ccc(C)cc1	16µM	-	-	-	-	-
S=C(c1ccc(-c2cc(Cl)ccc2Cl)o1)N1CCCCC1	7.9µM	-	?	-	.	.
CCN(CC)CCn1c(-c2ccccc2)nc2c(NCc3ccccc3)nc(C)nc21	?	-	.	-	.	-
CCCCC1(C)NC(=O)N(CC(=O)Nc2ccc(S(=O)(=O)N3CCOCC3)cc2)C1=O (centres undefined)	-	-	-87	-	-	-
CCC(Cl)CC(Cl)C(Cl)C(Cl)C(Cl)C(C)Cl (centres undefined)	-	-	.	-	.	-
O=C(Nc1cc2nn(-c3ccccc3)nc2cc1Cl)c1ccco1	-	-	-	-	-	-
COCCNC(=O)/C(C#N)=C/c1ccc(OC(=O)c2cccs2)c(OC)c1	.	-	.	.	.	.
Cc1ccc(S(=O)(=O)NCC(=O)OCc2ccccc2)cc1	.	-	.	.	.	.
O=C(NCCC(c1ccccc1)c1ccccc1)c1ccc(Br)o1	14µM	-	-	-	-	-
CCOC(=O)C1=C(C)NC(=O)NC1c1ccoc1 (centres undefined)	-	-	-	-	-	-
CNC(=O)/C(C#N)=C/c1ccc(-c2ccc(OC)cc2[N+](=O)[O-])o1	7.1µM	-	-	-	-[1.84 µM]	-[11.4 µM]
COc1cccc(-c2ccc(=O)n(CC(=O)Nc3ccc(C(=O)N4CCCC4)cc3)n2)c1	13µM	-	-	-	-	-
CCOC(=O)C1=C(C)N=C2SCCC(=O)N2C1c1ccc(OCc2ccccc2)c(OC)c1 (centres undefined)	.	.	.	.	-	.
COc1ccc(Nc2nnc(-c3ccc(C)c(S(N)(=O)=O)c3)c3ccccc23)cc1	.	.	.	.	-	.
Cc1ccc(NC(=O)c2ccccc2O)cc1	-	-	-100	-	-	.
CC(C)OC(=O)c1cc2c(OC[C@@H](O)CNC(C)(C)C)cccc2[nH]1	-	-	.	-	-	-
COc1ccc(Cl)cc1NC(=O)CSC1=Nc2ccccc2C2=NC(CC(=O)NCc3ccc4c(c3)OCO4)C(=O)N12 (centres undefined)	.	.	.	.	-	.
O=C(NNc1ccc([N+](=O)[O-])cc1)C1CC1c1ccccc1 (centres undefined)	25µM	-	-	-	.	.
O=C(Nc1cccc(C(F)(F)F)c1)C1CCCN(S(=O)(=O)c2cccc3nonc23)C1 (centres undefined)	.	.	.	.	-	.
O=S(=O)(c1ccc(Br)cc1)N1CCn2c(nc3ccccc32)C1	-	-	-	-	-	-
CC(=O)N1CCC2(CCCN(c3ccc(-c4ccccc4)cc3)C2)CC1	?	-	.	-	.	-
Cc1nc(-c2ccc(Br)cc2)ccc1C(=O)O	-	8.9µM	?	-	.	.
CC(C)C1C(C#N)=C(N)Oc2n[nH]c(-c3ccccc3)c21 (centres undefined)	-	-	-	-	-	.
Cc1cccc(Cn2nnc3c2C(=O)c2ccccc2C3=O)c1	14µM	-	-	-	-	.

Screening results deposited in PubChem by National Center for Advancing Translational Sciences (NCATS).
